This is part of a sample that, as a whole, favours compounds with a hit. Of some 79,000 tested, about 15% had one in any assay. Unmarked numbers belong to inactive results. Activity calls are given as the source filed them. Rule as the data show it: active = growth inhibition above about 70%; inactive = the rest.
Assays:
[1] = NCI Yeast Anticancer Drug Screen. Data for the rad50 strain (AID 155);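 also: 0% = growth of vehicle-only cultures of the same strain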; details: S. cerevisiae rad50 strain growth inhibition; at 50.0 µM; stronger effect = higher value
Method in brief: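 A DNA repair-deficient yeast mutant serves as the test organism; compound-induced growth inhibition is calculated against vehicle-treated cells.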

[2] = NCI Yeast Anticancer Drug Screen. Data for the mec2-1 strain (AID 157); details: S. cerevisiae mec2-1 strain, at 50.0 µM, stronger effect = higher value
Method in brief: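 Each compound was tested on mec2-1 yeast, a strain altered in DNA damage repair or cell cycle control. Growth inhibition is reported relative to vehicle.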

[3] = NCI Yeast Anticancer Drug Screen. Data for the sgs1 mgt1 strain (AID 161);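 also: 0% = growth of cultures given vehicle only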; details: S. cerevisiae sgs1 mgt1 strain, at 50.0 µM, stronger effect = higher value
Method in brief: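 Read-out: growth inhibition vs vehicle controls. Cells: mutant yeast strain deficient in DNA damage repair.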

[4] = NCI Yeast Anticancer Drug Screen. Data for the cln2 rad14 strain (AID 165);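 also: 0% = growth equal to vehicle treated cultures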; details: S. cerevisiae cln2 rad14 strain, at 50.0 µM, stronger effect = higher value
Method in brief: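 Test compounds were added to cln2 rad14 yeast cultures; inhibition of growth was then determined by comparison with vehicle treatment.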

[5] = NCI Yeast Anticancer Drug Screen. Data for the bub3 strain (AID 167); details: S. cerevisiae bub3 mutant strain, at 50.0 µM, stronger effect = higher value
Method in brief: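 Inhibition values come from growth of compound-treated mutant yeast normalised to vehicle-treated controls.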

[6] = NCI Yeast Anticancer Drug Screen. Data for the mlh1 rad18 strain (AID 175); details: S. cerevisiae mlh1 rad18 strain growth inhibition; at 50.0 µM; stronger effect = higher value
Method in brief: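 Inhibition values reflect reduced growth of mutant yeast versus vehicle-treated controls following compound exposure; the mutations affect DNA damage repair.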

Row | SMILES | growth inhibition [1] | growth inhibition [2] | growth inhibition [3] | growth inhibition [4] | growth inhibition [5] | growth inhibition [6]
1 | C=CCOCn1ccc(=O)[nH]c1=O | 4.35% | -3.05% | 5.85% | 3% | 3.2% | -3.05%
2 | Cc1cc(C)[n+](C)c(/C=C/c2ccc([N+](=O)[O-])cc2)n1 | 14.2% | 6.95% | 15.6% | 27.8% | 22.4% | 23.2%
3 | COc1ccccc1/C=N/N1C(=O)C2C3C=CC(O3)C2C1=O (configuration not stated) | 2.35% | 9.8% | 0.1% | 0.15% | 3.45% | 14.5%
4 | COc1cc(OC)c(C2c3cc4c(cc3OC(N3CCCC3)C2C)OCO4)c(OC)c1 (configuration not stated) | 17.1% | -11.8% | 2.45% | 18% | -5.1% | -1.4%
5 | NC(=O)c1csc(Nc2csc(N)n2)n1 | -6.05% | -15.5% | -6.35% | -13.6% | 18.8% | -26.6%
6 | O=C(Cn1c(=O)oc2ccc(C(=O)c3ccccc3Cl)cc21)c1ccc([N+](=O)[O-])cc1 | -27.6% | -28.3% | 13% | -8.45% | -2.25% | -2.65%
7 | O=C(Cl)c1c(F)c(F)c(F)c(F)c1F | -29.6% | -26.1% | -7.4% | 19.4% | 1.25% | -18.9%
8 | Cc1ccc(S(=O)(=O)Nc2ccccc2-c2nc3ccc([N+](=O)[O-])cc3c(=O)o2)cc1 | 35.6% | 36.2% | 22.1% | 1.1% | 11.8% | 45.2%
9 | [N-]=[N+]=NCN1C(=O)C2C3C=CC(C2C1=O)C1C2C(=O)N(CN=[N+]=[N-])C(=O)C2C31 (configuration not stated) | -3.2% | -4.1% | -39.4% | 4.4% | -25.8% | -42.1%
10 | CC(C)CC(=O)OC1=C(OC(=O)CC(C)C)C(=O)C(OC(=O)CC(C)C)=C(OC(=O)CC(C)C)C1=O | 36.9% | 15.3% | 39.3% | 29.6% | 7.9% | 25.3%
11 | CCOC(=O)NC(S(=O)(=O)O)S(=O)(=O)O | 0.6% | 9.8% | -25.1% | -9.8% | 16.1% | 18.5%
12 | NC(=O)c1[nH]c(COCCO)nc1N | -20.4% | -10.4% | 14% | -14.9% | 7.05% | 22.4%
13 | CC12CCC[C@@](C)(C(=O)OC3OC(CO)C(O)C(O)C3O)[C@H]1CCC13CC4CC(OC4(CO)[C@H]1O)[C@@H]23 (some centres not stated) | -8.45% | -26.1% | -20.9% | -18.8% | -20.7% | -17.9%
14 | CCC(=O)Oc1ccc(CCC(C)=O)cc1OC | 4.15% | -7.55% | -16.8% | -26.6% | -2.3% | 25.8%
15 | Cc1cccc(C)c1NC(=O)N(Cc1ccccc1)Cc1ccccc1 | 1.65% | 15.2% | 20.6% | -2% | 36.7% | 30.6%
16 | O=c1[nH]cc(Cl)cc1[N+](=O)[O-] | 10.8% | 3.95% | -1.4% | 2.3% | -17.8% | 1.7%
17 | Cc1cccc(C(O)c2ccccn2)c1O (configuration not stated) | -3.85% | -4.45% | -6.8% | -4.45% | -3.8% | 3.1%
18 | OCC1OC(n2cnc3c(NCc4ccccc4)ncnc32)C(O)C1O (configuration not stated) | -14.3% | -2.5% | 3.2% | -44.2% | 11.6% | 0.55%
19 | Nc1c2cc3ccc2nc2ccc(cc12)OCCOCCOCCOCCOCCOCCO3 | -3.05% | -16.1% | -9.55% | -12% | -0.35% | -21.2%
20 | CC(=O)OC1CCC2(C)C(CCC3C2CC(OC(C)=O)C2(C)C(C(C)CCC(c4ccccc4)c4ccccc4)CCC32)C1 (configuration not stated) | 9.1% | -20.4% | 1.1% | 14.9% | 0.15% | -1.55%
21 | COc1ccc(NC(=O)c2oc3cc(O)ccc3c(=O)c2C)c([N+](=O)[O-])c1 | 0.65% | -1.8% | 11.5% | 11.9% | -15.2% | 2.2%

Row | SMILES | growth inhibition [1] | growth inhibition [2] | growth inhibition [3] | growth inhibition [4] | growth inhibition [5] | growth inhibition [6]
22 | CC(=O)Oc1nnc(OC(C)=O)c2cc(N)ccc12 | -13.3% | -18.3% | 4.45% | -1.2% | 9.9% | 0.75%
23 | CCCCc1c(O)nc(NCCCC(N)C(=O)O)[nH]c1=O (configuration not stated) | -9.55% | -13.8% | -7.2% | -28.9% | -4.6% | -17.8%
24 | CC1(C=O)CCCC2(C)[C@@H]1CCC13CC(CC[C@H]12)C(C(=O)O)C3 (some centres not stated) | 28.9% | 30.6% | 22.6% | 14.3% | 26.8% | 16.7%
25 | c1ccc(-c2nc3ccccc3n2CCc2ccncc2)nc1 | 11% | 10.4% | 14% | -14% | 3.2% | 20.9%
26 | CCOC(=O)c1nc2ccccc2nc1NCc1ccc(OC)cc1 | -6.5% | -6.45% | -30.4% | 6.55% | -22.4% | 3.4%
27 | COC(=O)Cc1nc2ccccc2[nH]c1=O | -1.15% | -3.25% | -10.3% | -29.2% | -16.8% | -5.7%
28 | CC(Oc1ccc2cc(C(=O)c3ccccc3)c(=O)oc2c1)C(=O)O (configuration not stated) | -4.25% | 3.75% | 19.2% | 32.9% | -0.1% | 44.9%
29 | NS(=O)(=O)c1ccc(NC(=O)c2cccn3c(=O)c4ccccc4nc23)cc1 | 6.6% | 9.45% | -7.6% | 27.2% | -0.25% | 14.9%
30 | O=C1c2ccccc2S[C@@H](O)[C@@H]2CCCN12 | -31.9% | -13.7% | -64.7% | -13.7% | -41.8% | -41.7%
31 | Cc1cc2c(cc1C)C(C)(C)c1c(nc(N)[nH]c1=O)N2C | 3.7% | -1.1% | 20.5% | -15.7% | -0.45% | 1.7%
32 | O=[N+]([O-])c1cc(NC(=S)SCc2ccc3c(c2)OCO3)ccc1Cl | 82.7% (active) | 72.2% (active) | 76.7% (active) | 42.8% | 56.4% | 78% (active)
33 | O=C1CC(c2ccccc2)S(=O)(=O)c2ccccc2N1 (configuration not stated) | -13.6% | -8.5% | 1.5% | 10.2% | 11.3% | 1.45%
34 | CC(C)CNc1ncnc2c1ncn2C | -2.2% | -4.85% | -4% | -18.9% | 1.1% | -0.25%
35 | COC(=O)c1s/c(=N\C(=S)N(C)C)n(-c2ccccc2)c1C(=O)OC | 5.3% | 20.2% | -0.1% | 15.2% | -8.85% | 11.2%
36 | CC(C)C(O)C(=O)C(O)C(C)C (configuration not stated) | -13.4% | -8.2% | 4.5% | 15.7% | 3.4% | -10.9%
37 | Cc1cc(N(CCC#N)CCC#N)ccc1/C=C1N=C(/C=C/c2ccccc2)OC(=O)N\1 | 14.7% | -5% | 4.7% | -10.1% | 1.15% | -13.7%
38 | NC(=O)N/N=C/c1cccc(O)c1O | 6% | -6.2% | -24.7% | -10.2% | -2.9% | 5.75%
39 | CC(=O)Oc1ccc(C(C)C)cc1 | -9.55% | -30.9% | -25.3% | -13.6% | -11.2% | -1.6%
40 | O=C(Cc1ccccc1)c1ccc(OCC(O)CN2CCN(c3ccccc3)CC2)cc1 (configuration not stated) | 97.7% (active) | 98.1% (active) | 99.3% (active) | 93.4% (active) | 84.1% (active) | 96.3% (active)
41 | Cc1cc(NCCN(C(C)C)C(C)C)nc(Nc2nc3ccc(Cl)cc3[nH]2)n1 | -13% | -16.5% | -10.2% | -45.2% | 1.95% | -44.5%
42 | CC(=O)C1=CN(Cc2ccccc2)C(O)CC1C(N)=O (configuration not stated) | 7.55% | -12.6% | 4.7% | 10.8% | 16.1% | 1.3%

— PubChem BioAssay (NCI)
